The record followed here is PubChem BioAssay (NCATS).

Records with an inconclusive call do not appear. Where a call stands in place of a potency, no number is given. Activity calls are given as the source filed them. The call rests on the fitted dose curve; in most records, active means well fitted inhibition curve with a large enough effect; inconclusive means small, poorly fitted or top-dose-only effect; inactive means no such curve, though single readings can be large or run the other way. Non-standard residues stand in square brackets, D forms with d. Residues, ends and D or L forms follow the SMILES beside them. *: point of attachment. Sta = CC(C)C[C@H](N)[C@@H](O)CC(=O)O; Isovaleryl = CC(C)CC(=O)*

Protein phosphatase 1D (Homo sapiens), sequence (O15297 whole entry, looked up): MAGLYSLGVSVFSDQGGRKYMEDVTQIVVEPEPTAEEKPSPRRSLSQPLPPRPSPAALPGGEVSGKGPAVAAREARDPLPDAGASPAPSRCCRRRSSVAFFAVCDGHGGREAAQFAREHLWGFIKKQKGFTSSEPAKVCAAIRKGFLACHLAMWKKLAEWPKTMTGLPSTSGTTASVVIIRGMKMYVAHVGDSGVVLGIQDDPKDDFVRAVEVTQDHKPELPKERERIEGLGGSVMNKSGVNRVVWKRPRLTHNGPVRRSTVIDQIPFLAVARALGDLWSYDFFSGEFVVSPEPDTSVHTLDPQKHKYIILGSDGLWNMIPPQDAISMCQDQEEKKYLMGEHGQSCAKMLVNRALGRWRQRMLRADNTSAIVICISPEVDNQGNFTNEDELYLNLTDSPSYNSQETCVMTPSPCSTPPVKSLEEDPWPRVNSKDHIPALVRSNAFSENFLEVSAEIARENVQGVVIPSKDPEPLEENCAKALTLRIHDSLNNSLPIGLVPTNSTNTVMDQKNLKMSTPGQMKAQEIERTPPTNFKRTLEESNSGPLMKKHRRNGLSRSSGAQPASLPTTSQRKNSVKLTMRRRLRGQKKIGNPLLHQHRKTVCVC

The target in the test is Protein phosphatase 1D (Homo sapiens) (UniProt O15297). The test is described as follows: RapidFire Mass Spectrometry qHTS Assay for Modulators of WT P53-Induced Phosphatase 1 (WIP1) (AID 1347424). To be noted: WIP1 dephosphorylation of phosphopeptide, RapidFire MS; series mostly up to 63 µM. The text has this:
Assay Provider (PI): Nathan Coussens Ph. D.
National Center for Advancing Translational Sciences (NCATS), Rockville, MD
National Institute of Health (NIH), Bethesda, Maryland
WT P53-Induced Phosphatase 1 (WIP1) is a member of the magnesium-dependent serine/threonine protein phosphatase (PPM) family and is induced by P53 in response to DNA damage. In several human cancers, the WIP1 protein is overexpressed, which is generally associated with a worse prognosis. Although WIP1 is an attractive therapeutic target, no potent, selective, and bioactive small-molecule modulator with favorable pharmacokinetics has been reported. Phosphatase enzymes are among the most challenging targets for small molecules because of the difficulty of achieving both modulator selectivity and bioavailability. Another major obstacle has been the availability of robust and physiologically relevant phosphatase assays that are suitable for high-throughput screening.
Here, we describe two orthogonal biochemical WIP1 activity assays that utilize phosphopeptides from native WIP1 substrates. We optimized a RapidFire MS assay to quantify the enzymatically dephosphorylated peptide reaction product in a 384-well format. Additionally, a redshifted Rhodamine-PBP fluorescence assay was optimized in a 1,536-well format to enable real-time WIP1 activity measurements through the detection of the orthogonal reaction product, Pi. We validated these two optimized assays by quantitative high-throughput screening against the National Center for Advancing Translational Sciences (NCATS) Pharmaceutical Collection and used secondary assays to confirm and evaluate inhibitors identified in the primary screen.
SEQUENCE No. (e.g., 1, 2, 3, etc.); […] (e.g., Cells, Incubation, Reagent, etc.); VALUE; DESCRIPTION
1; Reagent; 50 uL; dispensed assay buffer: 0.1% formic acid in water (10 uL : 40 uL) solution in column 1
3; Library Compounds; 63 nL; library compounds in DMSO, columns 3-24
4; Control Compounds; 63 nL; DMSO in wells I-P, columns 1-2, GSK830371 (10 uM, final) in wells A-H, column 2
5; Time; 1 hr; incubation
6; Substrate; 2 uL; VEPPL-pS-QETFS (10 uM) in assay buffer, column 2-24
7; Time; 5 min; incubation
8; Reagent; 2 uL; 0.5% formic acid in water, columns 2-24
9; Reagent; 38 uL; VEPPL-S-QETF*S in 0.1% formic acid, columns 2-24
10; Detection; mass spec; RapidFire mass spectrometry
NOTES (numbers refer to sequence above)
1, 2, 6; dispensed reagent in White Nunc 384-well PP microplates (264573); assay buffer: 50 mM Tris-HCl pH 7.5, 30 mM MgCl2, 1 mM TCEP, 0.1 mM EGTA, 75 ug/mL BSA.
2, 6, 8, 9; Dispensed with BioRaptr (Beckman Coulter)
2, 6, 9; Final concentrations: 10 nM WIP1; 2 uM VEPPL-pS-QETFS; 1 uM VEFFL-S-QETF*S
3 & 4; Kalypsys Pintool transfer (Wako USA), Tip wash sequence: water, DMSO, methanol, 20 sec vacuum dry.
5 & 7; incubation at room temperature
10; RapidFire mass spectrometry read using the Agilent RapidFire 360 (Clausse, 2019)
Clausse V, et al. Physiologically relevant orthogonal assay for the discovery of small-molecule modulators of WIP1 […] in high-throughput screens. J Biol Chem. 2019, 294(46): 17654-17668. doi:10.1074/jbc.RA119.010201
In general terms: In qHTS, concentration-response curves come from the screen itself.
Regarding `Cc1ncc([N+](=O)[O-])n1CC(C)O` (stereo not given), the Potency result is “inactive”. Next, `COCCCN1CCC(NC(=O)c2cc(Cl)c(N)c3c2OCC3)CC1`: “inactive”. Next, `CC1=C(C)C(=O)C(C(CCCCCC(=O)O)c2ccccc2)=C(C)C1=O` (stereo not given): “inactive”; `Cc1cc(=O)c2c(O)c3c(O)cc(=O)c4c3c3c(cc(O)c1c23)C(C)(C)C=4O`: “inactive”.

On to `Cc1cc2cc3c(C)cc(=O)oc3c(C)c2o1`, for which the Potency result was “inactive”. Next, `Nc1ncn([C@H]2C[C@H](O)[C@@H](CO)O2)c(=O)n1`: “inactive”.

Take `Cc1ccc(C(=O)c2cc(O)c(O)c([N+](=O)[O-])c2)cc1`: the Potency result was “inactive”.

Consider `Cc1cc(C2CCCCC2)n(O)c(=O)c1`, for which the Potency result is “inactive”. As to `CN(C)[C@@H](CCOc1cccc2ccccc12)c1ccccc1`, the Potency result is “inactive”. Next, `c1ccc2[nH]c(-c3cscn3)nc2c1`: “inactive”.

Turning to `NS(=O)(=O)c1cc(C(=O)O)c(NCc2ccco2)cc1Cl`, the Potency result was “inactive”. `CC(S)C(=O)NCC(=O)O` (stereo not given): the Potency result is “inactive”. For the compound `COc1cc(Nc2c(C#N)cnc3cc(OCCCN4CCN(C)CC4)c(OC)cc23)c(Cl)cc1Cl`, the Potency entry was “inactive”.

With `O=C1CCc2ccc(OCCCCN3CCN(c4cccc(Cl)c4Cl)CC3)cc2N1`, the Potency result is “inactive”. The entry for `Clc1ccc(C(Cn2ccnc2)OCc2ccsc2Cl)c(Cl)c1` (stereo not given) is “inactive”. Next, `Cc1nc(Nc2ncc(C(=O)Nc3c(C)cccc3Cl)s2)cc(N2CCN(CCO)CC2)n1`: “inactive”; `CCc1nc(N)nc(N)c1-c1ccc(Cl)cc1`: “inactive”. Next, `Cc1nccn1CC1CCc2c(c3ccccc3n2C)C1=O` (stereo not given): “inactive”. In the case of `Cc1c(OCC(F)(F)F)ccnc1CS(=O)c1nc2ccccc2[nH]1` (stereo not given), the Potency entry was “inactive”.

In the case of `CCCc1cc(=O)[nH]c(=S)[nH]1`, the Potency result was “inactive”.

Turning to `NC(=O)Cc1cccc(C(=O)c2ccccc2)c1N`, the Potency result was “inactive”. The entry for `Cn1c(NCCN(CCO)CCCc2ccc([N+](=O)[O-])cc2)cc(=O)n(C)c1=O` is “inactive”. Take `CCCCc1ccc2nc(NC(=O)OC)[nH]c2c1`: the Potency result is “inactive”.

On to `CC(C)CC(=O)N[C@H](C(=O)N[C@H](C(=O)N[C@@H](CC(C)C)[C@@H](O)CC(=O)N[C@@H](C)C(=O)N[C@@H](CC(C)C)[C@@H](O)CC(=O)O)C(C)C)C(C)C` (Isovaleryl-VV[Sta]A[Sta]-OH), for which the Potency result is “inactive”. Take `CN1CCC(=C2c3ccccc3CCc3sccc32)CC1`: the Potency result was “inactive”. The entry for `O=C(O)c1cc(=O)c2c(OCC(O)COc3cccc4oc(C(=O)O)cc(=O)c34)cccc2o1` is “inactive”; for `COCCCOc1ccnc(CS(=O)c2nc3ccccc3[nH]2)c1C` (stereo not given) it is “inactive”. On to `CCCCN(CCCC)CCC(O)c1cc2c(Cl)cc(Cl)cc2c2cc(C(F)(F)F)ccc12` (stereo not given), for which the Potency entry was “inactive”. For the compound `CCCCCCCCOc1ccccc1C(=O)Nc1ccc(C(=O)OCC[N+](C)(CC)CC)cc1`, the Potency result is “inactive”.

As to `Cc1cc(=O)oc2cc(O)ccc12`, the Potency entry is “inactive”. With `CCN(CC)C(=S)SSC(=S)N(CC)CC`, the Potency result is “inactive”. Take `CC(C)c1ccc2oc3nc(N)c(C(=O)O)cc3c(=O)c2c1`: the Potency entry is “inactive”. As for `CC(C)[C@H](N)C(=O)OCCOCn1cnc2c(=O)[nH]c(N)nc21`, the Potency entry was “inactive”. With `CC(C)C[C@H](NC(=O)[C@H](Cc1ccccc1)NC(=O)c1cnccn1)B(O)O`, the Potency result is “inactive”. Next, `c1cnc2cc3c(cc2n1)C1CNCC3C1`: “inactive”; `COc1cc(C(C)=O)ccc1OCCCN1CCC(c2noc3cc(F)ccc23)CC1`: “inactive”; `Cc1c(C(=O)NN2CCCCC2)nn(-c2ccc(Cl)cc2Cl)c1-c1ccc(Cl)cc1`: “inactive”. Next, `S=c1nc[nH]c2nc[nH]c12`: “inactive”. Take `CCN(CC)CCOc1ccc(Cc2ccccc2)cc1`: the Potency entry is “inactive”. The entry for `CC1=C(C(=O)O)N2C(=O)[C@@H](NC(=O)[C@H](N)C3=CCC=CC3)[C@H]2SC1` is “inactive”.
